Experimental data from PubChem BioAssay AID1159580 (chemical genetic matrix, 2015).
The campaign covered roughly 5,500 compounds. About 2,000 (36%) were called active. Another 18% or so got no clear call; they are omitted. The list shows a part of the results. Unmarked numbers belong to inactive results. No stated cut-off is given here; in the data, active means normalized growth mostly below about 0.91 (no sharp cut-off); inconclusive means no clear call, values can overlap the other calls; inactive means mostly above about 0.92.

Assay: chemical genetic growth profiling, strain panel (AID 1159580);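 further: tested at 20 µM; growth read once vehicle control cultures reached saturation at 30 °C; 1 = growth at the plate median or of vehicle wells; lower values mean less growth of the strain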
Conditions: S. cerevisiae deletion strains, growth OD

O=c1c(O)c(-c2ccc(O)c(O)c2)oc2c(O[C@@H]3O[C@H](CO)[C@H](O)[C@@H](O)[C@H]3O)c(O)cc(O)c12
normalized growth (locus YAL021C, strain ccr4, active compounds read low): 1.01
normalized growth (locus YAL026C, strain drs2, active compounds read low): 1.03
normalized growth (locus YAL030W, strain snc1, active compounds read low): 1.01
normalized growth (locus YBL061C, strain skt5, active compounds read low): 1.01
normalized growth (locus YBR009C, strain hhf1, active compounds read low): 1.02
normalized growth (locus YBR023C, strain chs3, active compounds read low): 1.03
normalized growth (locus YBR171W, strain sec66, active compounds read low): 1.02
normalized growth (locus YBR231C, strain swc5, active compounds read low): 1.01
normalized growth (locus YBR279W, strain paf1, active compounds read low): 1.01
normalized growth (locus YCL011C, strain gbp2, active compounds read low): 1.03
normalized growth (locus YCL016C, strain dcc1, active compounds read low): 1.02
normalized growth (locus YCL061C, strain MRC1, active compounds read low): 1
normalized growth (locus YCL069W, strain vba3, active compounds read low): 1.03
normalized growth (locus YCR088W, strain abp1, active compounds read low): 1
normalized growth (locus YDL005C, strain med2, active compounds read low): 1
normalized growth (locus YDL040C, strain nat1, active compounds read low): 1.01
normalized growth (locus YDR001C, strain nth1, active compounds read low): 1.02
normalized growth (locus YDR069C, strain doa4, active compounds read low): 1.03
normalized growth (locus YDR137W, strain rgp1, active compounds read low): 0.988
normalized growth (locus YDR159W, strain sac3, active compounds read low): 0.997
normalized growth (locus YDR195W, strain ref2): 0.965
normalized growth (locus YDR297W, strain sur2, active compounds read low): 1.03
normalized growth (locus YDR334W, strain swr1, active compounds read low): 1.02
normalized growth (locus YDR335W, strain msn5, active compounds read low): 1.02
normalized growth (locus YDR392W, strain spt3, active compounds read low): 0.978
normalized growth (locus YEL003W, strain gim4, active compounds read low): 1.02
normalized growth (locus YEL037C, strain rad23, active compounds read low): 1.01
normalized growth (locus YEL061C, strain CIN8 (second series), active compounds read low): 1.03
normalized growth (locus YER015W, strain faa2, active compounds read low): 1
normalized growth (locus YER016W, strain bim1, active compounds read low): 1.01
normalized growth (locus YER111C, strain swi4, active compounds read low): 1.01
normalized growth (locus YER155C, strain BEM2 (second series), active compounds read low): 1.04
normalized growth (locus YFR010W, strain ubp6, active compounds read low): 1.01
normalized growth (locus YGL167C, strain pmr1, active compounds read low): 1.02
normalized growth (locus YGL173C, strain kem1, active compounds read low): 1.02
normalized growth (locus YGL227W, strain vid30, active compounds read low): 0.999
normalized growth (locus YGL240W, strain doc1, active compounds read low): 1.01
normalized growth (locus YGL253W, strain hxk2, active compounds read low): 1.02
normalized growth (locus YHR013C, strain ard1, active compounds read low): 1.02
normalized growth (locus YHR027C, strain rpn1, active compounds read low): 0.998
normalized growth (locus YHR030C, strain SLT2, active compounds read low): 0.895
normalized growth (locus YHR079C, strain IRE1, active compounds read low): 0.886
normalized growth (locus YHR142W, strain chs7, active compounds read low): 1.04
normalized growth (locus YJL092W, strain hpr5, active compounds read low): 1.01
normalized growth (locus YJL095W, strain BCK1 (second series), active compounds read low): 1.01
normalized growth (locus YJL095W, strain BCK1, active compounds read low): 0.895
normalized growth (locus YJL115W, strain asf1, active compounds read low): 1
normalized growth (locus YJL129C, strain trk1, active compounds read low): 1
normalized growth (locus YJL154C, strain vps35, active compounds read low): 1.02
normalized growth (locus YJL164C, strain tpk1, active compounds read low): 1.03
normalized growth (locus YJL166W, strain qcr8, active compounds read low): 1.04
normalized growth (locus YJL187C, strain SWE1, active compounds read low): 1.03
normalized growth (locus YJR066W, strain TOR1, active compounds read low): 0.914
normalized growth (locus YKL160W, strain elf1, active compounds read low): 1
normalized growth (locus YKR026C, strain gcn3, active compounds read low): 1.01
normalized growth (locus YKR091W, strain srl3, active compounds read low): 1.02
normalized growth (locus YLL001W, strain dnm1, active compounds read low): 0.989
normalized growth (locus YLL026W, active compounds read low): 1.01
normalized growth (locus YLL041C, strain sdh2, active compounds read low): 1.02
normalized growth (locus YLR027C, strain aat2, active compounds read low): 1.03
normalized growth (locus YLR113W, strain HOG1, active compounds read low): 0.834 (active)
normalized growth (locus YLR221C, strain rsa3, active compounds read low): 1
normalized growth (locus YLR258W, strain gsy2, active compounds read low): 1.01
normalized growth (locus YLR262C, strain YPT6 (second series), active compounds read low): 1.06
normalized growth (locus YLR320W, strain mms22, active compounds read low): 1.01
normalized growth (locus YLR342W, strain FKS1, active compounds read low): 1.02
normalized growth (locus YLR357W, strain rsc2, active compounds read low): 0.988
normalized growth (locus YLR370C, strain arc18, active compounds read low): 1.02
normalized growth (locus YLR384C, strain iki3, active compounds read low): 1
normalized growth (locus YML120C, strain ndi1, active compounds read low): 1.01
normalized growth (locus YMR058W, strain fet3, active compounds read low): 1.01
normalized growth (locus YMR125W, strain sto1, active compounds read low): 1
normalized growth (locus YMR129W, active compounds read low): 1.01
normalized growth (locus YMR205C, strain PFK2, active compounds read low): 1.02
normalized growth (locus YMR231W, strain pep5, active compounds read low): 1
normalized growth (locus YNL071W, strain lat1, active compounds read low): 1.03
normalized growth (locus YNL183C, strain NPR1, active compounds read low): 0.913
normalized growth (locus YNL209W, strain ssb2, active compounds read low): 1.02
normalized growth (locus YNL248C, strain rpa49, active compounds read low): 0.988
normalized growth (locus YNL322C, strain KRE1 (second series), active compounds read low): 1
normalized growth (locus YNR049C, strain mso1, active compounds read low): 1.02
normalized growth (locus YOR001W, strain rrp6, active compounds read low): 1.01
normalized growth (locus YOR070C, strain gyp1, active compounds read low): 1.01
normalized growth (locus YOR080W, strain dia2, active compounds read low): 1.01
normalized growth (locus YOR083W, strain WHI5, active compounds read low): 1.03
normalized growth (locus YOR106W, strain vam3, active compounds read low): 1.01
normalized growth (locus YOR231W, strain MKK1, active compounds read low): 0.91
normalized growth (locus YOR265W, strain rbl2, active compounds read low): 1.04
normalized growth (locus YOR270C, strain vph1, active compounds read low): 1.11
normalized growth (locus YOR290C, strain snf2, active compounds read low): 1.03
normalized growth (locus YPL051W, strain arl3, active compounds read low): 1.01
normalized growth (locus YPL078C, strain atp4, active compounds read low): 1.01
normalized growth (locus YPL106C, strain sse1, active compounds read low): 0.971
normalized growth (locus YPL240C, strain hsp82, active compounds read low): 1.02
normalized growth (locus YPL256C, strain CLN2, active compounds read low): 0.868
